The nature of test [1]: NCATS anti-infectives library activity on HEK293 viability as a counter-qHTS vs the C. elegans viability qHTS (AID 1745854). Note: potency is the fitted concentration of half-maximal effect. The gist of the method:
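HEK293 cells, 1500 per well, exposed 24 hr at 37C in 5% CO2 to compounds in a 1:5 titration, up to 41.7 uM final. Viability read as CellTiter-Glo luminescence after 10 min at room temperature.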

Test [2] concerns the target Metallo-beta-lactamase type 2 (Klebsiella pneumoniae) (UniProt C7C422). Briefly: qHTS to identify inhibitors of the New Delhi Metallo-beta-lactamase (NDM): assay validation screen against the NCATS LOPAC Collection (AID 1794843). Note: series mostly up to about 38 µM. The gist of the method:
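Absorbance at 485 nm from nitrocefin turnover (50 uM solution added), read at plateau, gives the read-out. Compounds in DMSO were incubated first with 2 nM final NDM-1 in pH 7.0 HEPES buffer containing 1 uM ZnSO4 and 0.01% Tween20.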

Test [3] addresses Glutathione peroxidase 1 (Homo sapiens) (UniProt P07203). Kind of test: Primary qHTS Assay for Inhibitors of Recombinant Selenoprotein Glutathione Peroxidase 1 (GPX1) (AID 1845191). Note: nearly all actives have a fitted effect of over 65% in size. The gist of the method: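 GR-coupled assay: compounds preincubated 30 min at room temperature with GPX1, then reaction started with CHP; final 10 nM GPX1, 1 mM GSH, 0.5 mM CHP, 0.5 mM NADPH, 100 nM GR, 0.01% BSA, pH 7.5 Tris buffer. NADPH fluorescence (340/450 nm) read at 0 and 15 min.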

A short description of test [4]: NCATS anti-infectives library activity on the primary C. elegans qHTS viability assay (AID 1745855; calls by dose curve). Put shortly:
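Viability is taken from GFP fluorescence of PE254-GFP-FLuc C. elegans imaged by laser cytometry over 7 days. Ten L1 worms per well grow at 21 °C on TOP10 E. coli capsules with titrated compound; levamisole marks toxicity.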

Inconclusive results are not listed. Where a call stands in place of a potency, no number is given. Calls of active or inactive are those of the source. Unless noted, calls come from the whole dose curve; as a rule, active = well fitted curve in the direction sought with a large enough effect; inconclusive = small, poorly fitted or top-dose-only effect, or another doubt; inactive = no such curve, though single readings can be large; an effect the other way counts as inactive or inconclusive.

Glutathione peroxidase 1 (Homo sapiens), sequence (P07203 whole entry, looked up): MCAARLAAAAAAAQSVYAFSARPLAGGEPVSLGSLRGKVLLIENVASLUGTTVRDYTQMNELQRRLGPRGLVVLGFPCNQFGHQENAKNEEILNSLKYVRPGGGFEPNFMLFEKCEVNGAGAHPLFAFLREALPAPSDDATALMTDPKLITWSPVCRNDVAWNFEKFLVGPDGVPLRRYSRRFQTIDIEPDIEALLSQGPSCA
Metallo-beta-lactamase type 2 (Klebsiella pneumoniae), sequence (C7C422 whole entry, looked up): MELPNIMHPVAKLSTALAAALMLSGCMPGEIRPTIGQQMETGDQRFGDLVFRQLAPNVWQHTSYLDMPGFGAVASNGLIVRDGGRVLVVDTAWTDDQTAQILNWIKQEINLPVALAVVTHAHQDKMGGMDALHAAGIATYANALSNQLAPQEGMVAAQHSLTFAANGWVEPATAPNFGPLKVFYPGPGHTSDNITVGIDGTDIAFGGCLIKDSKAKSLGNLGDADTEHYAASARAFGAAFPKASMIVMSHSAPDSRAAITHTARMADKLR

In the case of `CC(C)Cc1ccc(C(C)C(=O)O)cc1` (stereo unspecified), the Potency result in test [1] and in test [3] was “inactive” throughout. In test [2], the compound was called inactive.

Consider `CC1(C)O[C@H]2CC(=O)OC[C@]23[C@H]2CC[C@@]4(C)[C@H](c5ccoc5)OC(=O)[C@H]5O[C@]54[C@]2(C)C(=O)C[C@@H]13`, for which the Potency result in test [1] and in test [3] was “inactive” throughout.

`O=C(CCCN1CCC(O)(c2ccc(Cl)cc2)CC1)c1ccc(F)cc1`: the Potency entry in test [1], in test [4] and in test [3] was “inactive” throughout. Besides, the outcome in test [2] was inactive.

Regarding `CC(C)(C)C(=O)Oc1ccc(S(=O)(=O)Nc2ccccc2C(=O)NCC(=O)O)cc1`, the Potency result in test [1] and in test [3] was “inactive” in each case. In test [2], the call was inactive.

Turning to `Nc1nc2c(ncn2COC(CO)CO)c(=O)[nH]1`, the Potency result in test [1] and in test [3] was “inactive” throughout. The result in test [2] was inactive.

In the case of `Nc1ccn([C@H]2CC[C@@H](CO)O2)c(=O)n1`, the Potency result in test [1] and in test [3] was “inactive” throughout. Further, the compound was called inactive in test [2].

Turning to `CN(C)CCCN1c2ccccc2CCc2ccc(Cl)cc21`, the Potency result in test [1] and in test [3] was “inactive” each time. Also, the result in test [2] was inactive.

With `O=C1c2c(O)ccc(O)c2C(=O)c2c(NCCNCCO)ccc(NCCNCCO)c21`, the Potency in test [1] is 12.6 µM (active). Further, the call in test [2] was inactive. Further, the Potency result in test [3] is “inactive”.

For `CN1C(C(=O)Nc2ccccn2)=C(O)c2ccccc2S1(=O)=O`, the call in test [2] was inactive. Also, the Potency result in test [3] was “inactive”.

On to `Fc1ccc([C@@H]2CCNC[C@H]2COc2ccc3c(c2)OCO3)cc1`, for which, in test [2], the outcome was inactive. Further, the Potency result in test [3] is “inactive”.

In the case of `Clc1ccc(C(c2ccccc2Cl)C(Cl)Cl)cc1` (stereo unspecified), in test [2], the call was inactive. Besides, the Potency entry in test [3] was “inactive”.

Turning to `CCCCc1oc2ccccc2c1C(=O)c1cc(I)c(OCCN(CC)CC)c(I)c1`, the call in test [2] was inactive. In addition, in test [3], the Potency result was “inactive”.

Turning to `CC(C)C(=O)Nc1ccc([N+](=O)[O-])c(C(F)(F)F)c1`, the compound was called inactive in test [2]. Further, the Potency entry in test [3] was “inactive”.

`CN1CCN2c3ccccc3Cc3ccccc3C2C1` (stereo unspecified): the call in test [2] was inactive. Moreover, the Potency entry in test [3] is “inactive”.

Source of the values: PubChem BioAssay (NCATS).
